Laboratory results as given in paper PMC5540273 (PLoS ONE, 2017).

Tests used:
Details in all cases: concentration: 1 μM,replicates: in singlicate; n = 1
PIK3C2G = system: PIK3C2G
PIK3CA = system: PIK3CA
PIK3CB = system: PIK3CB
PIK3CD = system: PIK3CD
PIK3CG = system: PIK3CG
PIK4CB = system: T1, PIK4CB
T1 construct: gene PI4KB

PIKFYVE = system: PIKFYVE
PIM1 = system: PIM1
PIM2 = system: PIM2
PIM3 = system: PIM3
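Also: KINOMEscan kinase panel screen.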

Row | SMILES | %Inh (PIK3C2G) [%] | %Inh (PIK3CA) [%] | %Inh (PIK3CB) [%] | %Inh (PIK3CD) [%] | %Inh (PIK3CG) [%] | %Inh (PIK4CB) [%] | %Inh (PIKFYVE) [%] | %Inh (PIM1) [%] | %Inh (PIM2) [%] | %Inh (PIM3) [%]
1 | CC(C)S(=O)(=O)N1CCN(Cc2ccc3c(c2)nc(NC(=O)c2ccsc2)n3C[C@H](O)c2ccccc2)CC1 [GW635815] | 0 | 0 | 0 | 21 | 0 | 0 | 0 | 8 | 0 | 7
2 | Cc1nnc(-c2ccc3occ(-c4ccc(S(C)=O)cc4)c3n2)o1 (stereo not shown) | 0 | 0 | 8 | 0 | 0 | 0 | 0 | 0 | 3 | 4
3 | O=C(Nc1ccc(Oc2ccc3nc(NC(=O)C4CC4)cn3n2)c(F)c1)c1cccn(-c2ccccc2)c1=O | 0 | 0 | 0 | 0 | 0 | 0 | 4 | 5 | 8 | 0
4 | CCCC(=O)Nc1n[nH]c2ncccc12 [SB-601436] | 0 | 0 | 0 | 0 | 7 | 12 | 0 | 0 | 0 | 0
5 | COC(=O)c1cccc(NC(=O)NC2CCN(c3ccnc(NCc4ccc(F)cc4)n3)CC2)c1 [GSK1379860] | 0 | 0 | 0 | 61 | 0 | 0 | 57 | 0 | 0 | 0
6 | Nc1nccc(-c2ccc3c(N)n[nH]c3c2)n1 [GSK1034945] | 0 | 5 | 0 | 3 | 2 | 0 | 0 | 9 | 0 | 7
7 | C[C@@H]1CNc2c(sc3ccc4nc(-c5ccc(O)cc5)ccc4c23)C(=O)N1 | 28 | 5 | 34 | 39 | 11 | 0 | 18 | 37 | 93.7 | 72
